“And” between values parts separate entries of the source, which are not always exact repeats. Equal values may be shown once. Compounds without any hit were thinned out: in the full panel of roughly 83,000, 20% have a hit.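 Each cell line was grown in a 96-well plate and treated with one concentration of compound for 48 hours. Values below 10 were considered active.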 The source made the active and inactive calls.
Columns and labels:
Assay in all cases: NCI-60 one-dose screen, 48 h (100 = growth as untreated, 0 = no growth, -100 = all killed)
Details in all cases: 10 µM unless noted
DU-145 prostate = test system: DU-145 prostate
K-562 leukemia = test system: K-562 leukemia
MALME-3M melanoma = test system: MALME-3M melanoma
MDA-MB-231 breast = test system: MDA-MB-231 breast
RXF 393 renal = test system: RXF 393 renal
SF-268 CNS = test system: SF-268 CNS
SF-295 CNS = test system: SF-295 CNS
SF-539 CNS = test system: SF-539 CNS
UACC-257 melanoma = test system: UACC-257 melanoma
M14 melanoma = test system: M14 melanoma
HCT-15 colon = test system: HCT-15 colon
HT29 colon = test system: HT29 colon
SNB-75 CNS = test system: SNB-75 CNS
SNB-19 CNS = test system: SNB-19 CNS
U251 CNS = test system: U251 CNS
PC-3 prostate = test system: PC-3 prostate
SK-MEL-5 melanoma = test system: SK-MEL-5 melanoma
UACC-62 melanoma = test system: UACC-62 melanoma
LOX IMVI melanoma = test system: LOX IMVI melanoma
SK-MEL-28 melanoma = test system: SK-MEL-28 melanoma

SMILES | growth (DU-145 prostate) | growth (K-562 leukemia) | growth (MALME-3M melanoma) | growth (MDA-MB-231 breast) | growth (RXF 393 renal) | growth (SF-268 CNS) | growth (SF-295 CNS) | growth (SF-539 CNS) | growth (UACC-257 melanoma) | growth (M14 melanoma) | growth (HCT-15 colon) | growth (HT29 colon) | growth (SNB-75 CNS) | growth (SNB-19 CNS) | growth (U251 CNS) | growth (PC-3 prostate) | growth (SK-MEL-5 melanoma) | growth (UACC-62 melanoma) | growth (LOX IMVI melanoma) | growth (SK-MEL-28 melanoma)
O=CC(O)C(O)C(O)CO (stereo not given) | 107% (inactive) and 108% (inactive) | 114% (inactive) and 99.3% (inactive) | 122% (inactive) | 92.5% (inactive) and 125% (inactive) | 104% (inactive) | 107% (inactive) and 100% (inactive) | 121% (inactive) | 88.1% (inactive) and 111% (inactive) | 106% (inactive) | 113% (inactive) and 98% (inactive) | 100% (inactive) | 113% (inactive) and 102% (inactive) | 104% (inactive) and 97.8% (inactive) | 103% (inactive) and 113% (inactive) | 102% (inactive) and 105% (inactive) | 41.2% (inactive) and 98.4% (inactive) | 87.1% (inactive) and 103% (inactive) | 96.6% (inactive) and 117% (inactive) | 99.5% (inactive) and 100% (inactive) | 104% (inactive) and 109% (inactive)
CNC(=O)c1cc(Oc2ccc(NC(=O)Nc3ccc(Cl)c(C(F)(F)F)c3)cc2)ccn1 | 20.7% (inactive) and 13.7% (inactive) | 1.27% (active) and 29.2% (inactive) | -40.2% (active) and 53% (inactive) | -34% (active) and -34.5% (active) | -35.8% (active) and -56.3% (active) | 25.7% (inactive) and 7.26% (active) | 10.7% (inactive) and 6.13% (active) | -33.4% (active) and 10.8% (inactive) | -26.1% (active) | -4.68% (active) and 5.32% (active) | 1.74% (active) and 5.49% (active) | -3.38% (active) and 9.81% (active) | -38.9% (active) and 21.8% (inactive) | 13.3% (inactive) and 20.6% (inactive) | 1.89% (active) and 0.072% (active) | 11.6% (inactive) and -9.74% (active) | -73.1% (active) and -56.6% (active) | -49.4% (active) and -25.5% (active) | -14.6% (active) and -55.1% (active) | -15.7% (active) and -26.7% (active)
O=S1(=O)CC(Br)C(Br)C1 (stereo not given) | 72.3% (inactive) and 129% (inactive) | 47% (inactive) and 69.7% (inactive) | 19.9% (inactive) and 53.1% (inactive) | 88% (inactive) and 103% (inactive) | 40.1% (inactive) and 67.5% (inactive) | 109% (inactive) and 129% (inactive) | 111% (inactive) and 99.8% (inactive) | 97.6% (inactive) and 99.1% (inactive) | 71.5% (inactive) and 64.7% (inactive) | 73.2% (inactive) and 87.5% (inactive) | 49.1% (inactive) and 61.1% (inactive) | 27.7% (inactive) and 79% (inactive) | 100% (inactive) and 88.8% (inactive) | 98.7% (inactive) and 97.2% (inactive) | 98% (inactive) and 97% (inactive) | 86.3% (inactive) and 92.6% (inactive) | 93.2% (inactive) and 99.2% (inactive) | 86.5% (inactive) and 93.4% (inactive) | 81.3% (inactive) and 38.4% (inactive) | 80.8% (inactive) and 106% (inactive)
CC(C)Oc1ccc2cc(-c3nn(CC4CCNCC4)c4ncnc(N)c34)ccc2c1 | 107% (inactive) and 40.4% (inactive) | 43.1% (inactive) and -68.4% (active) | 73.7% (inactive) and -77.1% (active) | 60.5% (inactive) and -42.9% (active) | 39.3% (inactive) and -73.3% (active) | 88.4% (inactive) and 1.08% (active) | 97.8% (inactive) and -54.6% (active) | 73.1% (inactive) and -83.1% (active) | -81.8% (active) | 5.7% (active) and -84.7% (active) | 61.9% (inactive) and -7.35% (active) | 37.9% (inactive) and -13.1% (active) | 59% (inactive) and -38.7% (active) | 92.7% (inactive) and 24.8% (inactive) | 77.7% (inactive) and -11.9% (active) | 65.1% (inactive) and 16.6% (inactive) | 59.8% (inactive) and -94.4% (active) | -65.3% (active) | 69.8% (inactive) and -80.3% (active) | 79.1% (inactive) and -85.7% (active)
